Laboratory results published in PubChem BioAssay AID720514 (Broad Institute, 2013).
The whole screen tested about 2,100 compounds, of which about 300 (14%) were called active. Another 2% or so got no clear call; they are omitted.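 The calls were made as follows: active = every replicate test run called active, with the signal falling and half-maximal concentration within twice the top valid dose; inconclusive = the replicate test runs disagree in their calls; inactive = every test run inactive, including effects in the opposite direction.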 A selection follows. Results with a measured potency or affinity are listed apart.

Assay: inhibitors of PGC1a acetylation in cells, dose response, cell-based, cherry-picked samples (AID 720514)
Conditions: U2OS PGC1a acetylation, AlphaLISA, overnight; series mostly up to 19.5 µM

outcome, inactive:
Fc1ccc(CN(Cc2ccccc2)C(c2cccs2)c2nnnn2C2CCCCC2)cc1 (configuration not stated)
O=C(NCc1ccc(Cl)cc1)C1CCC(CNc2c(N3CCCC3)c(=O)c2=O)CC1 (configuration not stated)
Cc1cccc(Oc2nccc(C(F)(F)F)c2C(=O)Nc2ccc(F)cc2F)c1
c1coc(CN(Cc2cccs2)Cc2nnnn2C2CCCCC2)c1
C[C@@H](c1ccccc1)N1Cc2ccccc2Oc2cc(Br)ccc2S1(=O)=O
CCOC(=O)C1=CC[C@@H](c2ccc(F)cc2)N(S(=O)(=O)c2ccc(C)cc2)[C@H]1c1ccccc1
C=C[C@H]1C(C(=O)OCC)=CC[C@@H](c2ccccc2)N1S(=O)(=O)c1ccc(C)cc1
O=C(Nc1cccnc1)c1ccc(Oc2ccccc2)cc1
Nc1ccc(N2CCCCC2)cc1N1CCCCC1
O=C(Nc1cccnc1)c1ccc(Br)s1
Cc1ccc2[nH]c(=O)c(CN(Cc3ccc4c(c3)OCO4)Cc3nnnn3C3CCCC3)cc2c1
CC(C)CC#Cc1ccc([C@@H]2[C@H](CO)N3CCCCN(S(=O)(=O)Cc4ccccc4)C[C@@H]23)cc1
O=C(c1ccc(F)cc1)N1CC(=O)N2[C@H](CO)[C@@H](c3ccc(C#CCC4CCCC4)cc3)[C@@H]2C1
O=C(Nc1ccc(F)cc1)N1CC(=O)N2[C@@H](CO)[C@H](c3ccc(Br)cc3)[C@@H]2C1
Cc1cccc(OC2(c3ccccc3)OC(=O)c3ccccc32)c1C (configuration not stated)
O=C(COc1cccnc1[N+](=O)[O-])NCCc1ccc(Cl)cc1
COc1cccc(-c2ccc(C3[C@@H]4CN(S(=O)(=O)c5cccc(OC)c5)C[C@H]3N4)cc2)c1 (some centres not stated)
COc1ccccc1-c1ccc(C2[C@@H]3CN(Cc4cccc(F)c4)C[C@H]2N3)cc1 (some centres not stated)
N#Cc1ccccc1S(=O)(=O)N1CCN(Cc2cc3c(cc2Br)OCCO3)CC1
CC(C)(C)c1ccc(NC(=O)N2CCCN(c3ccc([N+](=O)[O-])cn3)CC2)cc1
Cc1ccc(O)c(C(=O)c2cnc3c(c2)CN(CCC(C)C)C(=O)N3)c1
COc1ccc(Cc2nc(-c3ccc(NC(=O)c4cccnc4)cc3)no2)cc1
C=CCn1c(=NC(=O)c2ccc(S(=O)(=O)N3CCCC3)cc2)sc2cc(NC(C)=O)ccc21
CCOCCn1c(CN(Cc2ccccc2)Cc2ccccc2)nc2c1c(=O)[nH]c(=O)n2C
N#Cc1ccc(Oc2cccnc2)cc1C#N
COc1ccc(NC(=O)C(=O)NCCC2CCCCN2S(=O)(=O)c2cccs2)cc1 (configuration not stated)
COc1ccccc1-c1ccc2c(c1)C(C)(Cc1ccc(OC(F)(F)F)cc1)C(=O)N2 (configuration not stated)
O=C1Nc2cc(S(=O)(=O)N3CCCC3)ccc2N2CCCC12 (configuration not stated)
Cc1cc(N2CCC(C(N)=O)CC2)nc(-c2ccccc2)n1
CCOC(=O)C1=C[C@@H](C(C)C)N(S(=O)(=O)c2ccc(C)cc2)[C@H]1c1ccc(C(F)(F)F)cc1
COc1ccc(C(C)(O)c2nc(-c3ccc(S(C)(=O)=O)cc3)cs2)cc1 (configuration not stated)
COc1ccc(CNc2ccc(-c3ccc(OC)cc3)nn2)cc1
CCOC(=O)CC(S(=O)(=O)c1ccccc1)S(=O)(=O)c1ccccc1
COc1ccc(CCNCc2ccc(-c3ccccc3)cc2)cc1OC
O=C1C=C(c2cc3ccccc3s2)CCC1
O=C(c1cccs1)N1CCN(c2nnc(-c3ccccc3)c3ccccc23)CC1
N=c1n(CCN2CCCC2)c2ccccc2n1CC(O)c1ccc(Cl)c(Cl)c1 (configuration not stated)
O=C(c1ccco1)N1CCN(c2nnc(-c3ccccc3)c3ccccc23)CC1
Cc1cccc2cc(CN(Cc3ccc(F)cc3)Cc3nnnn3C3CCCC3)c(=O)[nH]c12
Oc1ccc(C[C@@H]2CNCCN2CCC23CC4CC(CC(C4)C2)C3)cc1
CCn1nc(C)c(CN2CCc3c([nH]c4ccccc34)C2C(C)(C)C)c1C (configuration not stated)
CCOC(=O)C1(Cc2ccccc2)CCN(Cc2cccc(OC)c2O)CC1
Cc1cc(C)c2c(-n3cccc3)c(C(=O)NNS(=O)(=O)c3ccccc3)sc2n1
Cc1cccc(S(=O)(=O)N(C)C[C@@H]2OCc3cn(nn3)CCCC(=O)N([C@H](C)CO)C[C@H]2C)c1
C[C@H]1CN([C@@H](C)CO)C(=O)CCCn2cc(nn2)CO[C@H]1CN(C)S(=O)(=O)c1ccc(Cl)cc1
CC(=O)CCS(=O)(=O)c1ccc(C)c(C)c1
COC(=O)C[C@@H]1C[C@H]2c3cc(NC(=O)Nc4ccc(C(F)(F)F)cc4)ccc3O[C@H]2[C@H](CO)O1
O=C(C[C@@H]1C[C@@H]2c3cc(NC(=O)Nc4ccccc4F)ccc3O[C@@H]2[C@@H](CO)O1)NCc1ccc(Oc2ccccc2)cc1
COc1ccc(CCNC(=O)COc2ccc(S(=O)(=O)N3CCCC3)cc2)cc1
COc1ccc(CC(CC(=O)O)C(=O)Nc2ccc(OC)cc2)cc1 (configuration not stated)
CCn1c(SC/C=C/c2ccccc2)nnc1-c1cccs1
CC(=O)c1ccc(N2CCN(C(=O)C(=O)c3c(C)[nH]c4ccccc34)CC2)cc1
CC(=O)c1c(-c2ccccc2)[nH]c2ccccc12
O=C(Nc1ccc2c(c1)OCO2)C1CCN(c2ccc(S(=O)(=O)N3CCOCC3)cc2)CC1
O=C(Nc1cccc(S(=O)(=O)N2CCOCC2)c1)c1ccco1
O=C(CC1SC(=NCc2ccccc2)NC1=O)Nc1ccccc1 (configuration not stated)
O=C(CC1CC1)N[C@@H]1CC[C@H](CCNS(=O)(=O)c2ccc(Cl)cc2)O[C@H]1CO
COc1cc(Cn2c(N)c(C#N)c3nc4ccccc4nc32)cc(OC)c1
COC(=O)CSc1nc(-c2ccccc2)cc(-c2ccco2)c1C#N
CCC(C)(C)n1nnnc1CN(Cc1ccc(Cl)cc1)Cc1ccco1
O=C(/C=C/Sc1ncn[nH]1)c1ccc(Cl)cc1
Cc1sc(NC(=O)c2cccs2)nc1-c1ccccc1
CN1CCN(C(=O)CSc2nc(-c3cccs3)cc(-c3cccs3)c2C#N)CC1
CC(=O)c1ccc(OCC(=O)OCC(=O)Nc2sccc2C(N)=O)cc1
CCOC(=O)c1c(NC(=O)CSc2cn(CC)c3ccccc23)sc2c1CCC2
CCOC(=O)c1nc(S(C)(=O)=O)ncc1Cl
O=C(c1ccc(NC(=O)C2(c3ccccc3)CCOCC2)cc1)N1CCOCC1
CCOC(=O)c1c(NC(=O)c2ccoc2C)sc2c1CCC2
CC1CCCN(Cc2c(O)ccc3c(=O)c(-c4nc5ccccc5s4)c(N)oc23)C1 (configuration not stated)
Cc1ccccc1S(=O)(=O)NCC[C@@H]1CC[C@H](NC(=O)C2CCOCC2)[C@@H](CO)O1
CC(C)NC(=O)NCC[C@H]1CC[C@H](NC(=O)c2ccc(F)cc2)[C@H](CO)O1
CCC(C)(CC(=O)O)CC(=O)Nc1cc(C(F)(F)F)cc(C(F)(F)F)c1 (configuration not stated)
COc1ccc(-c2nc3c(C)cc(Br)cn3c2Cc2ccc(C)cc2)cc1OC
COc1cc(C)c(CN2CCN(S(=O)(=O)c3ccc(Cl)s3)CC2)cc1OC
O=C(CN1CCC(n2nnc3cc(F)ccc32)CC1)Nc1ccc2c(c1)CCC2
CCOC(=O)C1=C[C@@H](C(C)(C)C)N(S(=O)(=O)c2ccc(C)cc2)[C@H]1c1cccc2ccccc12
Cc1ccccc1S(=O)(=O)N[C@@H]1CC[C@@H](CCn2cc(Cc3ccccc3)nn2)O[C@H]1CO
CC(C)(C)C(=O)Nc1sc2c(c1-c1nc3ccccc3[nH]1)CCCC2
CC(Sc1nc2ccccc2s1)C(=O)NC1CCCc2ccccc21 (configuration not stated)
Cc1ccc(CNC(=O)C2CC(c3ccc([N+](=O)[O-])cc3)=NO2)cc1 (configuration not stated)
Cc1coc2cc3oc(=O)c(CCC(=O)NC4CC4)c(C)c3cc12
Cc1ccccc1-c1ccc([C@@H]2[C@H](CO)N3CCCCN(C(=O)Nc4cccc(F)c4)C[C@@H]23)cc1
CCOc1ccc(N(C)S(=O)(=O)c2cc(-c3cc(C)no3)ccc2OC)cc1
CCOC(=O)c1ccccc1NS(=O)(=O)c1ccc(OCC)cc1
COc1ccc(NC(=O)CSC2CC(=O)N(c3ccc4c(c3)OCCO4)C2=O)cc1 (configuration not stated)
COc1ccc(N(C(=O)c2snc(C(N)=O)c2N)C(C(=O)NC2CCCC2)c2ccco2)c(OC)c1 (configuration not stated)
COc1ccc(N(C(=O)c2snc(C(N)=O)c2N)C(C(=O)NC2CCCCC2)c2ccc(C)o2)cc1 (configuration not stated)
COc1ccc(N(C(=O)c2snc(C(N)=O)c2N)C(C(=O)NC2CCCCC2)c2ccc(F)cc2)c(OC)c1 (configuration not stated)
CC(C)C(OC(=O)c1cccs1)C(=O)NC1CCCCC1 (configuration not stated)
COc1ccc(N(C(=O)c2csnn2)C(C(=O)NC2CCCC2)c2cccs2)cc1 (configuration not stated)
C[C@@H]1CN([C@H](C)CO)C(=O)c2c(c3ccccc3n2C)-c2ccccc2CO[C@@H]1CN(C)C(=O)c1ccc(F)cc1
Oc1ccc(Nc2nnc(-c3ccc(O)cc3)c3ccccc23)cc1
O=C(CC1SC(=Nc2ccc3c(c2)OCCO3)NC1=O)Nc1ccc(F)cc1F (configuration not stated)
CCOC(=O)C1=C[C@@H](C(C)(C)C)N(S(=O)(=O)c2ccc(C)cc2)[C@H]1c1ccccc1
CC(C)(C)n1nnnc1CN(Cc1ccc(F)cc1)Cc1ccco1
CCOC(=O)c1c(CN2CCN(CC#N)CC2)n(C)c2cc(Br)c(OC)cc12
CCOC(=O)c1c(C)n(C)c2ccc(OCC(O)Cn3nc(C)c(Br)c3C)cc12 (configuration not stated)
